In the supplement of paper PMC10981050:
Where “and” joins values, the source holds several entries; their conditions need not be identical. Equal entries are not always repeated. Structures can show the parent of a compound that is named as a salt.

What was measured:
Assay in all cases: cell viability relative to vehicle control; higher = less cytotoxic
Details in all cases: 10 µM
K562 = tested on: K562
Summary of the method: (§1)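 CRISPR-edited SRSF2 P95 mutant and isogenic wild-type clones of four leukaemia lines were screened against Selleck bioactive, kinase and epigenetic probe libraries, with identity-inconsistent compounds removed. Compounds were acoustically dispensed into 384-well plates at a single 10 µM dose, with 2000 cells in 50 µL medium per well. After 48 h, supernatant was removed and CellTiter-Glo luminescence was read. Viability was expressed as percent of the on-plate DMSO vehicle control, analysed in Genedata Screener.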

MARIMO = tested on: MARIMO
Summary of the method: as §1

MOLM14 = tested on: MOLM14
Summary of the method: as §1

OCI-AML2 = tested on: OCI-AML2
Summary of the method: as §1

SMILES	cell viability (K562; SRSF2 genotype: SRSF2 P95H/wt)	cell viability (K562; SRSF2 genotype: SRSF2 wt/wt)	cell viability (MARIMO; SRSF2 genotype: SRSF2 P95H/wt)	cell viability (MARIMO; SRSF2 genotype: SRSF2 wt/wt)	cell viability (MOLM14; SRSF2 genotype: SRSF2 P95H/wt)	cell viability (MOLM14; SRSF2 genotype: SRSF2 wt/wt)	cell viability (OCI-AML2; SRSF2 genotype: P95H/wt)	cell viability (OCI-AML2; SRSF2 genotype: wt/wt)
Nc1[nH]cnc2ncnc1-2 [Adenine sulfate]	108% and 94.6%	99.3%	94.7%	103%	93.5%	99.7%	102%	112%
CCOC(=O)C1=C(COCCN)NC(C)=C(C(=O)OC)C1c1ccccc1Cl (configuration not stated) [Amlodipine (Norvasc)]	83% and 92.4%	84.4%	73.8%	78.3%	53.3%	62.5%	38.9%	50%
CC(=O)OCC(=O)[C@@]1(O)CC[C@H]2[C@@H]3CCC4=CC(=O)CC[C@]4(C)[C@H]3C(=O)C[C@@]21C [Cortisone acetate (Cortone)]	110% and 108%	118%	118%	109%	112%	112%	117%	109%
CC(C)=CCC[C@@](C)(O)[C@H]1CC[C@@]2(C)[C@@H]1[C@H](O)C[C@@H]1[C@@]3(C)CC[C@H](O)C(C)(C)C3CC[C@]12C (stereo partly drawn) [(20R)-Protopanaxdiol]	109% and 101%	96%	103%	105%	106%	102%	103%	101%
Cc1cn(-c2cc(NC(=O)c3ccc(C)c(Nc4nccc(-c5cnccn5)n4)c3)cc(C(F)(F)F)c2)cn1 [Radotinib]	22.3% and 38.7%	22.1%	107%	111%	104%	100%	103%	104%
O=c1cc(N2CCOCC2)oc2c(-c3cccc4c3sc3ccccc34)cccc12	89.7% and 97.5%	88.3%	93%	87.3%	60.5%	51.9%	52.5%	66.4%
C[C@H]1[C@@H](O)O[C@@H]2O[C@@]3(C)CC[C@H]4[C@H](C)CC[C@@H]1[C@@]24OO3 [Dihydroartemisinin (DHA)]	37.7% and 30.4%	28.8%	25%	29.9%	22.1%	9.71%	0.58%	7.67%
Cc1ccc2nc(CN(CCN(Cc3nc4ccc(C)cc4[nH]3)Cc3nc4ccc(C)cc4[nH]3)Cc3nc4ccc(C)cc4[nH]3)[nH]c2c1	1.04% and 0.84%	1.19%	0.68%	0.61%	0.58%	0.53%	0.47%	0.63%
O=C(/C=C/c1ccc(CN(CCO)CCc2c[nH]c3ccccc23)cc1)NO [LAQ824 (Dacinostat)]	1.15% and 10.3%	2.76%	5.99%	11.9%	0.84%	0.58%	1.63%	2.36%
Clc1ccc(C(c2c[nH]c3ccccc23)c2c[nH]c3ccccc23)cc1	83% and 83.3%	76.5%	86.3%	93.2%	62.7%	73%	92%	96.7%
CNCc1cc(-c2ccccc2F)n(S(=O)(=O)c2cccnc2)c1 [Vonoprazan Fumarate (TAK-438)]	94.5% and 98%	94.2%	85.5%	89.8%	93%	91.3%	97.1%	85.7%
CC/C(=C(\c1ccc(O)cc1)c1ccc(OCCN(C)C)cc1)c1ccccc1 [4-Hydroxytamoxifen]	27.4% and 32.6%	28%	55.8%	53.5%	32.9%	27.8%	22.6%	39.5%
C[C@H](NC(=O)CCc1nc2ccccc2c(=O)[nH]1)c1ccccc1	103%	108%	106%	100%	105%	100%	105%	121%
CNc1cccc(CCOc2ccc3c(c2)CN(CC(F)(F)F)C(=O)[C@H](CC(=O)O)C3)n1	101%	91.5%	96.1%	102%	97.7%	98.6%	100%	106%
COC1=CC(=O)c2ccccc2C1=O [2-Methoxy-1,4-naphthoquinone]	3.03% and 1.06%	18.6%	46.3%	48%	31.2%	17.5%	36.9%	38.8%
CC(=O)SCC(Cc1ccccc1)C(=O)NCC(=O)OCc1ccccc1 (configuration not stated) [Racecadotril (Acetorphan)]	108% and 106%	103%	98.3%	99%	106%	105%	118%	102%
Cc1ccc(NC(=O)c2ccc(CN3CCN(C)CC3)cc2)cc1Nc1nccc(-c2cccnc2)n1 [Imatinib (STI571)]	12.8% and 26.4%	16.5%	101%	103%	85%	95%	82.6%	72.3%
C[C@]12C=CC(=O)N[C@@H]1CC[C@@H]1[C@@H]2CC[C@]2(C)[C@@H](C(=O)Nc3cc(C(F)(F)F)ccc3C(F)(F)F)CC[C@@H]12 [Dutasteride]	94.4% and 96.6%	95%	102%	94.1%	96%	98.3%	101%	94.7%
NS(=O)(=O)c1cc2c(cc1Cl)N=CNS2(=O)=O [Chlorothiazide]	100% and 94%	94.5%	98%	105%	102%	97.8%	93.7%	109%
O=C(O)CC(O)(CC(=O)OCc1ccc(O[C@@H]2O[C@H](CO)[C@@H](O)[C@H](O)[C@H]2O)cc1)C(=O)OCc1ccc(O[C@@H]2O[C@H](CO)[C@@H](O)[C@H](O)[C@H]2O)cc1 (some centres not stated) [Parishin B]	106% and 105%	109%	103%	98.4%	113%	105%	99.6%	100%

SMILES	cell viability (K562; SRSF2 genotype: SRSF2 P95H/wt)	cell viability (K562; SRSF2 genotype: SRSF2 wt/wt)	cell viability (MARIMO; SRSF2 genotype: SRSF2 P95H/wt)	cell viability (MARIMO; SRSF2 genotype: SRSF2 wt/wt)	cell viability (MOLM14; SRSF2 genotype: SRSF2 P95H/wt)	cell viability (MOLM14; SRSF2 genotype: SRSF2 wt/wt)	cell viability (OCI-AML2; SRSF2 genotype: P95H/wt)	cell viability (OCI-AML2; SRSF2 genotype: wt/wt)
Cc1nc(C#Cc2ccnc(Cl)c2)c(C)n1-c1ccc(OC(F)(F)F)cc1	75.6% and 89.6%	75.7%	82.7%	88.9%	78.8%	80.2%	55.7%	68.7%
CCCC(C)NC(=O)c1ccc(Cl)c(Cl)c1 (configuration not stated)	101% and 97.6%	105%	90.5%	96.2%	112%	103%	96%	96.8%
CCCCCCCCCCCCCCCCn1cc[n+](Cc2ccccc2)c1C	0.26% and 0.36%	0.22%	0.21%	0.19%	0.01%	0%	0.05%	0.07%
O=C(O)CCn1c(O)c(C2=c3cc(Cl)ccc3=NC2=O)sc1=S	87.5% and 92.5%	88.2%	84.1%	88.7%	71.7%	83.2%	107%	116%
CCOC(=O)c1ccc(O)c(OC)c1 [Ethyl Vanillate]	97.5% and 92.9%	100%	105%	108%	94.1%	104%	103%	91.1%
Cc1ccccc1N1CCN(CCc2nnc3n2CCCC3)CC1 [Dapiprazole Hydrochloride]	103% and 96%	93.2%	97.7%	110%	97%	102%	96.4%	97.1%
N[C@@H](Cc1cc(I)c(Oc2cc(I)c(O)c(I)c2)c(I)c1)C(=O)O [Levothyroxine sodium]	89.6% and 92.8%	106%	102%	104%	92.9%	101%	100%	94.3%
NC1=N[C@@](c2cccc(-c3cncnc3)c2)(c2ccnc(C(F)F)c2)c2cccc(F)c21	76.9% and 74.8%	81.4%	80.1%	95.2%	85.7%	84.1%	71.1%	71.3%
CCOC(=O)[C@H](CCc1ccccc1)N[C@H]1CCc2ccccc2N(CC(=O)O)C1=O [Benazepril hydrochloride]	109% and 106%	108%	101%	111%	95.9%	98.9%	93.3%	102%
O=C(NO)c1cccc(C(=O)NCCc2ccccc2)c1	91% and 97.1%	101%	91.9%	86.8%	89.6%	94.3%	90.7%	93.3%
CC(OC(=O)OC1CCCCC1)OC(=O)C1=C(CSc2nnnn2CCN(C)C)CS[C@@H]2[C@H](NC(=O)Cc3csc(N)n3)C(=O)N12 (some centres not stated) [Cefotiam Hexetil Hydrochloride]	105% and 98.2%	93.7%	87.5%	94.9%	89.9%	94.3%	90%	93.8%
O=C(c1cccc(Br)c1)N1CCC(N2CCCC2)CC1	105% and 98.6%	91.6%	92.3%	110%	105%	105%	87.9%	101%
CC1OC(OC2C(OC3CC4(C)C(CC(O)C5C(C6(C)CCC(C(C)(C)O)O6)CCC54C)C4(C)CCC(O)C(C)(C)C34)OC(CO)C(O)C2O)C(O)C(O)C1O (configuration not stated) [Pseudoginsenoside F11]	107% and 104%	111%	107%	103%	113%	108%	103%	98.4%
Cc1cccc(C)c1OCC(=O)N[C@@H](Cc1ccccc1)[C@@H](O)C[C@H](Cc1ccccc1)NC(=O)[C@H](C(C)C)N1CCCNC1=O [Lopinavir (ABT-378)]	85.5% and 94.8%	86.7%	97.4%	98.2%	92.2%	102%	97.3%	92.2%
CC[C@H]1OC(=O)[C@H](C)[C@@H](O[C@H]2C[C@@](C)(OC)[C@@H](O)[C@H](C)O2)[C@H](C)[C@@H](O[C@@H]2O[C@H](C)C[C@H](N(C)C)[C@H]2O)[C@](C)(O)C[C@@H](C)C(=O)[C@H](C)[C@@H](O)[C@]1(C)O [Erythromycin thiocyanate]	97.3% and 94.2%	94.6%	82.7%	91.9%	87.9%	89.1%	87%	90.1%
CCN1CCC[C@H]1CNC(=O)c1cc(S(N)(=O)=O)ccc1OC [Levosulpiride (Levogastrol)]	101% and 103%	108%	111%	104%	109%	107%	104%	93.6%
COc1ccccc1OCC(O)CN1CCN(CC(=O)Nc2c(C)cccc2C)CC1 (configuration not stated) [Ranolazine (Ranexa)]	99.1% and 96.1%	91.9%	96.6%	102%	97.8%	99.2%	94.9%	102%
COc1cc(C2Oc3cc([C@H]4Oc5cc(O)cc(O)c5C(=O)[C@@H]4O)ccc3OC2CO)ccc1O (some centres not stated) [Silibinin (Silybin)]	95% and 94%	92.2%	97.5%	110%	98.8%	98.4%	104%	116%
Cc1cnc(C(=O)N[C@H]2CCCCC/C=C\[C@@H]3C[C@@]3(C(=O)NS(=O)(=O)C3CC3)NC(=O)[C@@H]3C[C@@H](Oc4nc5ccccc5c5ccccc45)CN3C2=O)cn1 [Paritaprevir(ABT-450)]	98.7% and 91.6%	91.4%	106%	119%	97.8%	100%	115%	114%
